From PubChem BioAssay (NCATS)
“And” between values parts separate entries of the source, which are not always exact repeats. Identical values can stand only once. Inconclusive results are not listed. Where a call stands in place of a potency, no number is given. The source made the active and inactive calls. Unless noted, calls come from the whole dose curve; as a rule, active = well fitted curve in the direction sought with a large enough effect; inconclusive = small, poorly fitted or top-dose-only effect, or another doubt; inactive = no such curve, though single readings can be large; an effect the other way counts as inactive or inconclusive.

What was measured:
[1] = Validation of Assay for Modulators of Lamin A Splicing (AID 1459; active = well fitted curve in the direction sought with a large enough effect in the signal ratio; the % refers to the signal ratio;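 note: cells exposed to compound for two days before reading; ratio rise marks activators and ratio drop marks inhibitors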)
Summary of the method: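 Dual-reporter HeLa S3 line (lamin A-EGFP minigene, DsRed2) treated with compounds 48 hrs, 0.5% DMSO final. Endpoint: EGFP/DsRed2 total intensity ratio from laser-scanning microplate cytometry.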

[2] = qHTS Assay for Lipid Storage Modulators (AID 1519; calls by dose curve); settings: Drosophila S3 cells, BODIPY lipid droplet/cell ratio, laser cytometry, cells loaded with oleic acid
Summary of the method: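 Cells seeded at 5,000 per well were treated with compounds over a concentration series and loaded with oleic acid (400 uM, as added). Lipid droplet fluorescence (488 nm excitation, 500-530 nm channel) was read by laser-scanning cytometry and normalized to 20 uM Triacsin C.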

[3] = target: Alpha-galactosidase A (Homo sapiens) (UniProt P06280); test: Counterscreen for Glucocerebrosidase Inhibitors: qHTS Assay for Human alpha-Galactosidase at pH 4.5 (AID 992)
Alpha-galactosidase A (Homo sapiens), sequence (P06280 whole entry, looked up): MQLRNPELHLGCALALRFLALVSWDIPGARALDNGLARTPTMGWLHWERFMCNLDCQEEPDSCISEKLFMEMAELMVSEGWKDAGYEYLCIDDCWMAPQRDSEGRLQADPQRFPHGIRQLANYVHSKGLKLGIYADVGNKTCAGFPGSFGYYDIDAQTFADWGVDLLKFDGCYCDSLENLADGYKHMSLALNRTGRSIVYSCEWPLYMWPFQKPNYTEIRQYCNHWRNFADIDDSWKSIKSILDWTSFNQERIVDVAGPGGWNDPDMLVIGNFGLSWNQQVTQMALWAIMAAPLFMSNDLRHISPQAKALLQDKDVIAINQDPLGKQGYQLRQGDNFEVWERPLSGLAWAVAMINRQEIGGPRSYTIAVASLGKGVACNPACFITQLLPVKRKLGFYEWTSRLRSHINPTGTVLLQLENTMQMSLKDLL
Summary of the method: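 Enzyme at 2 nM final was combined with compound (0.7 nM to 77 uM) and 80 uM 4-methylumbelliferyl alpha-D-galactopyranoside in 50 mM citric acid, 0.005% Tween-20, pH 4.5. After 20 min at room temperature, fluorescence was read (Ex 365/Em 440 nm); AC50 came from Hill fits.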

[4] = target: alpha-glucosidase (Oryza sativa, rice) (UniProt Q653V4); test: Counterscreen for Glucocerebrosidase Inhibitors: qHTS Assay for Rice alpha-Glucosidase at pH 5.0 (AID 997)
Summary of the method: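 Rice alpha-glucosidase (4 nM final) with 400 uM 4-methylumbelliferyl-alpha-D-glucopyranoside in citrate buffer pH 5.0, 20 min at room temperature, stopped at pH 10; fluorescence 365/440 nm, compounds 0.7 nM–77 uM, AC50 from Hill fits.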

[5] = Cell Viability - LYMP2-023 (AID 975);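 note: cellular ATP measured by luciferase luminescence as viability proxy; nearly all actives have a fitted effect of over 55% in size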
Summary of the method: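 2500 cells/well, 5 hr 37 C; cpd 24 hr 37 C; CellTiter-Glo, 30 min RT; luminescence. qHTS conc-response, Hill fit -> AC50. Pos ctrl tetraoctylammonium bromide.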

[6] = Cell Viability - LYMP2-025 (AID 976)
Summary of the method: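 Seed 2500 LYMP2-025 cells/well; 5 hr at 37 C; add compound; 24 hr at 37 C; add CellTiter-Glo; 30 min RT; read luminescence. AC50 from Hill-modelled concentration-response.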

[7] = Cell Viability - LYMP2-002 (AID 977);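 note: compound exposure lasted 24 h at 37 °C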
Summary of the method: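 Human lymphoblastoid LYMP2-002 cells, 2500 per well, exposed to compounds for 24 h at 37 C in complete medium; viability read as intracellular ATP by CellTiter-Glo luminescence, AC50 from Hill fits.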

[8] = Cell Viability - LYMP2-006 (AID 978); note: nearly all actives have a fitted effect of over 60% in size
Summary of the method: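 In this cytotoxicity screen, the human lymphoblastoid line grew in complete medium with test compounds for 24 hr at 37 C. Cellular ATP served as the viability signal.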

[9] = Cell Viability - LYMP2-007 (AID 979);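 note: cells exposed to compound for 24 h before reading; nearly all actives have a fitted effect of over 60% in size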
Summary of the method: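 Luminescent ATP signal (CellTiter-Glo) serves as the viability read-out after 24 hr compound treatment of lymphoblastoid cells in complete medium at 37 C. Concentration-response data were fitted to the Hill equation to give AC50 values.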

[10] = Cell Viability - LYMP2-008 (AID 980); note: nearly all actives have a fitted effect of over 60% in size
Summary of the method: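 qHTS, human lymphoblastoid line, 2500 cells/well; 5 hr preincubation, 24 hr compound, 37 C. CellTiter-Glo ATP luminescence. AC50 via Hill equation. Tetraoctylammonium bromide positive control.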

[11] = Cell Viability - LYMP2-010 (AID 981); note: nearly all actives have a fitted effect of over 55% in size
Summary of the method: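 Luminescent ATP signal (CellTiter-Glo) served as the viability read-out. Cells of the human lymphoblastoid line were treated with compound over a concentration range for 24 hours at 37 C, and AC50 values came from Hill-equation modeling.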

[12] = Cell Viability - LYMP2-014 (AID 983); note: nearly all actives have a fitted effect of over 50% in size
Summary of the method: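 Luminescent ATP signal (CellTiter-Glo, 30 min at room temperature) serves as the viability read-out after 24 hr compound exposure at 37 C. Cells were seeded at 2500 per well and settled 5 hr beforehand.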

[13] = Cell Viability - LYMP2-016 (AID 984); note: nearly all actives have a fitted effect of over 55% in size
Summary of the method: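 Concentration-dependent ATP depletion measured in LYMP2-016 lymphoblastoid cells, 24 h, 37 C; luciferase-based luminescent detection; Hill-equation AC50.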

[14] = Cell Viability - LYMP2-018 (AID 985); note: nearly all actives have a fitted effect of over 50% in size
Summary of the method: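 Luminescent ATP signal (CellTiter-Glo, read after 30 min at room temperature) reports viable cells after 24 hr compound treatment at 37 C. Concentration-response data were fitted to the standard Hill equation for AC50.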

[15] = Cell Viability - LYMP2-020 (AID 986); note: nearly all actives have a fitted effect of over 55% in size
Summary of the method: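 Luminescent ATP signal (CellTiter-Glo, 30 min at room temperature) is the read-out after 24 h compound treatment of lymphoblastoid cells at 37 C. AC50 values come from Hill-equation fits across concentrations.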

[16] = Cell Viability - LYMP2-022 (AID 987); note: nearly all actives have a fitted effect of over 55% in size
Summary of the method: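 qHTS: human lymphoblastoid cells 2500/well; 5 hr 37 C; cpd added; 24 hr 37 C; CellTiter-Glo, 30 min RT; luminescence. AC50 via Hill fit; tetraoctylammonium bromide positive ctrl.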

[17] = Cell Viability - LYMP2-024 (AID 988); note: nearly all actives have a fitted effect of over 60% in size
Summary of the method: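 Steps: seed 2500 cells/well, 5 hr 37 C; add compound, 24 hr 37 C; add CellTiter-Glo, 30 min room temperature; read luminescence. AC50 derived by Hill modelling of concentration-dependent ATP loss.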

[18] = Cell Viability - LYMP2-026 (AID 989); note: nearly all actives have a fitted effect of over 50% in size
Summary of the method: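 Luminescent ATP signal (CellTiter-Glo, 30 min room temperature) measures viable lymphoblastoid cells after 24 hr compound treatment at 37 C. Decreased ATP reflects acute toxicity; AC50 values come from Hill-equation modeling.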

[19] = Cell Viability - LYMP1-002 - Assay at 24 hr (AID 993)
Summary of the method: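 Cells plated 2500/well, 5 hr 37 C; compounds added, 24 hr 37 C; CellTiter-Glo added, 30 min RT; luminescence read. Tetraoctylammonium bromide positive control. Hill-equation AC50.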

[20] = Cell Viability - LYMP1-002 - Assay at 40 hr (AID 994); note: nearly all actives have a fitted effect of over 60% in size
Summary of the method: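 Luminescent ATP signal served as the viability readout, with decreases taken as toxicity. Cells were treated with compounds across a concentration range for 40 hours at 37 C, and AC50 values came from standard Hill modeling.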

[21] = measured here: cell count channel max response
[22] = measured here: lipid channel max response

## CCOC(=O)C1=C(C)NC(C)=C(C(=O)OC)C1c1cccc([N+](=O)[O-])c1 (configuration not stated)
[1]
  outcome: inactive
[2]; at 57.5 µM (top of the series)
  activity change, negative = inhibition: 1.63% (inactive)
[2]; [21]
  max response: -3.59%
[2]; [22]
  max response: -4.4%

## CCN(CC)CCOCCOC(=O)C1(c2ccccc2)CCCC1
[3]
  outcome: inactive
[4]
  outcome: inactive
[1]
  outcome: inactive
[2]; at 25.7 µM (top of the series)
  activity change, negative = inhibition: -7.98% (inactive)
[2]; at 57.5 µM (top of the series)
  activity change, negative = inhibition: -1.81% (inactive) and 10.4% (inactive) and -0.577% (inactive)

## C#CCN(C)CCCOc1ccc(Cl)cc1Cl
[4]
  outcome: inactive
[1]
  outcome: inactive
[2]; at 25.7 µM (top of the series)
  activity change, negative = inhibition: -0.841% (inactive)
[2]; [21]
  max response: -6.58%
[2]; [22]
  max response: -5.76%

## O=C(O)CP(=O)(O)O
[3]
  outcome: inactive
[4]
  outcome: inactive
[1]
  outcome: inactive

## CC(=O)OC(C)C[N+](C)(C)C (configuration not stated)
[1]
  outcome: inactive
[2]; at 57.5 µM (top of the series)
  activity change, negative = inhibition: 7.3% (inactive)
[2]; [21]
  max response: 18.4%
[2]; [22]
  max response: 29.3%

## COc1cc2c(cc1OC)-c1cc(=Nc3c(C)cc(C)cc3C)n(C)c(=O)n1CC2
[3]
  outcome: inactive
[4]
  outcome: inactive
[1]
  outcome: inactive

## CCOC(=O)c1cnc2c(cnn2CC)c1NN=C(C)C
[3]
  outcome: inactive
[4]
  outcome: inactive
[1]
  outcome: inactive

## COc1cc(Cc2cnc(N)nc2N)cc(OC)c1OC
[5]
  outcome: inactive
[6]
  outcome: inactive
[7]
  Potency: inactive
[8]
  Potency: inactive
[9]
  outcome: inactive
[10]
  outcome: inactive
[11]
  Potency: inactive
[12]
  outcome: inactive
[13]
  outcome: inactive
[14]
  Potency: inactive
[15]
  Potency: inactive
[16]
  Potency: inactive
[17]
  Potency: inactive
[18]
  outcome: inactive
[3]
  outcome: inactive
[19]
  outcome: inactive
[20]
  Potency: inactive
[4]
  outcome: inactive
[1]
  outcome: inactive
[2]; at 25.7 µM (top of the series)
  activity change, negative = inhibition: -1.74% (inactive)
[2]; [21]
  max response: -1.95%
[2]; [22]
  max response: -5.27%

## COc1ccc(CCN(C)CCCC(C#N)(c2cc(OC)c(OC)c(OC)c2)C(C)C)cc1OC (configuration not stated)
[1]
  outcome: inactive

## c1ccc2c(c1)CCCC2C1=NCCN1 (configuration not stated)
[1]
  outcome: inactive
[2]; at 57.5 µM (top of the series)
  activity change, negative = inhibition: 9.7% (inactive) and 1.83% (inactive)
[2]; [21]
  max response: 6.5% and -25.5%
[2]; [22]
  max response: 18.8% and -24.9%

## CCCN1C[C@H](CSC)C[C@@H]2c3cccc4[nH]cc(c34)C[C@H]21
[1]
  outcome: inactive

## NC(N)=NC(=O)Cc1c(Cl)cccc1Cl
[3]
  outcome: inactive
[4]
  outcome: inactive
[1]
  outcome: inactive
[2]; at 25.7 µM (top of the series)
  activity change, negative = inhibition: -2.29% (inactive)
[2]; at 57.5 µM (top of the series)
  activity change, negative = inhibition: 1.08% (inactive)
[2]; [21]
  max response: -10.4% and 9.91%
[2]; [22]
  max response: -13.2% and 12.7%

## CC1=C(C)C(=O)C(CCCCC#CCCCC#CCO)=C(C)C1=O
[3]
  outcome: inactive
[4]
  outcome: inactive
[1]
  outcome: inactive
[2]; at 57.5 µM (top of the series)
  activity change, negative = inhibition: 1.13% (inactive)
[2]; [21]
  max response: -22.7%
[2]; [22]
  max response: -21.4%

## COCCOC(=O)C1=C(C)NC(C)=C(C(=O)OC(C)C)C1c1cccc([N+](=O)[O-])c1 (configuration not stated)
[1]
  outcome: inactive
[2]; at 57.5 µM (top of the series)
  activity change, negative = inhibition: 10.8% (inactive) and 3.42% (inactive)
[2]; [21]
  max response: 12.3% and 59.2%
[2]; [22]
  max response: 26.9% and 56.5%
